PubChem BioAssay
“And” between values parts separate entries of the source, which are not always exact repeats. Equal entries are not always repeated. The source made the active and inactive calls.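 The calls were made as follows, unless noted: active = compounds whose cell count with miR-34 switched on is under 0.7 times the count with it off; inactive = the rest.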

Experiments:
[1] = viability loss with induced miR-34 in A549 – imaging, A549 dox-inducible miR-34, nuclei and caspase counts, primary screen (AID 1347080); conditions: A549 miR-34 inducible, Hoechst nuclei count, 48 h; also: test concentration not given here
[2] = MELAS cybrid and Rieske KO viability enhancers – cell-based, MELAS cybrids, Rieske KO mouse fibroblasts, CellTiter-Glo, primary screen (AID 1508586;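 active = mean z-score across replicates of 1.96 or higher in either the MELAS or the Rieske mutant cell line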;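 also: test concentration not given here; z relative to plate mean and SD of compound and empty wells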); conditions: low glucose
[3] = galactose survival enhancers in mitochondrial complex I cybrids – cell-based, galactose medium, ATP luminescence, primary screen (AID 1645843;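 active = z-score of at least 1.8 in each of two replicates, scored against plate mean and spread of sample wells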;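 also: positive z means more ATP and so rescue of galactose-driven cybrid death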); conditions: complex I mutant cybrid cells, 72 h, stronger effect = higher value
[4] = stronger effect = lower value, cell number ratio, induced over uninduced
[5] = measured here: relative caspase fold change +Dox/-Dox
[6] = measured here: total cells with miR-34 induction, stronger effect = lower value
[7] = measured here: total cells without miR-34 induction
[8] = MELAS cybrid survival, CellTiter-Glo 48 h, stronger effect = higher value
[9] = Rieske KO mouse fibroblast survival, CellTiter-Glo 72 h

SMILES	fold change [1, 4]	fold change [1, 5]	cell count [1, 6]	cell count [1, 7]	z-score [2, 8]	z-score [2, 9]	z-score [3]
O=C(O)c1ccc(-c2ccc([N+](=O)[O-])cc2Cl)o1	0.876 (inactive)	0.203	8260	9440	0.0167 (inactive)	-0.308	0.255 (inactive)
CN1CCN(Cc2ccc(-c3nc(-c4cccnc4)cc(=O)[nH]3)cc2)CC1	0.911 (inactive)	1.1	8750	9610	-0.317 (inactive)	-0.261	-0.55 (inactive)
CCN(CCc1ccccn1)C(=O)c1cc(-c2cnc(N)nc2)nc2c(C)cccc12	0.904 (inactive)	1.79	8640	9560	-0.0572 (inactive)	-0.177	0.51 (inactive)
C=CCn1cc(-c2nc3c([nH]2)c(-c2cccnc2)nn3C)c(C)n1	0.874 (inactive)	0.787	8680	9940	-1.29	2.45	-0.47 (inactive)
COc1ccc(OC)c(-c2nc3ccccc3o2)c1	0.826 (inactive)	1.28	6950	8410	0.0538 (inactive)	0.572	-0.51 (inactive)
O=C1CN(C(=O)Nc2nncs2)CCN1Cc1cccc(F)c1	0.896 (inactive)	1.07	9320	10400	0.315 (inactive)	-0.441	-0.53 (inactive)
O=c1c2nccnc2ncn1Cc1ccc2nsnc2c1	0.878 (inactive)	1.36	8120	9250	-0.0326 (inactive)	-0.667	-0.53 (inactive)
Nc1ccc(Sc2ccc(N3C(=O)c4ccc(N)cc4C3=O)cc2)cc1	0.816 (inactive)	1.86	8200	10000	0.874 (inactive)	0.253	-0.975 (inactive)
c1ccc(NCc2cccnc2)cc1	0.876 (inactive)	1.56	8370	9560	-0.153 (inactive)	-0.0248	0.545 (inactive)
CCn1ncc(NC(=O)Cn2nc(C)c(-c3cccc(C(C)=O)c3)c2C)n1	0.83 (inactive)	2.28	2420	2910	-0.514 (inactive)	-0.567	-0.465 (inactive)
Cn1nc(-c2cccnc2)c2[nH]c(-c3ccc4c(c3)OCCO4)nc21	0.86 (inactive)	1.08	5270	6130	12.6 (active)	3.9	4.01 (active)
CNC(=O)c1cc(Oc2ccc3nc(Nc4ccc(Cl)c(C(F)(F)F)c4)[nH]c3c2)ccn1	0.938 (inactive)	0.861	2770	2950	1.25 (inactive)	-0.647	-2.66 (inactive)
O=C(NCCc1ccco1)c1cc(C2CC2)[nH]n1	0.916 (inactive)	1.14	9380	10200	0.356 (inactive)	0.504	-0.495 (inactive)
CC(C)(C)c1cn(C2CCN(C(=O)c3cnc4ccccc4n3)CC2)nn1	0.867 (inactive)	1.26	7870	9080	0.15 (inactive)	-0.382	-0.44 (inactive)
CCOC(=O)C(CCc1ccccc1)NC(C)C(=O)N1C(C(=O)O)CC2CCCC21 (stereo unspecified)	0.892 (inactive) and 0.893 (inactive)	1.7 and 1.12	8500 and 7970	9530 and 8920	-0.00441 (inactive)	0.321	0.52 (inactive)
O=C(O)CCc1c[nH]c2ccccc12	0.896 (inactive)	0.538	8830	9860	0.524 (inactive)	-0.334	0.56 (inactive)
CN(C)C(=O)CN(C)C(=O)c1cccc(Nc2ncnc3c2cnn3C)c1	0.866 (inactive)	1.54	8650	9990	0.0352 (inactive)	-0.276	-0.525 (inactive)
CC1OC(OCC2OC(Oc3c(-c4ccc(O)c(O)c4)oc4cc(O)cc(O)c4c3=O)C(O)C(O)C2O)C(O)C(O)C1O (stereo unspecified)	0.944 (inactive) and 0.91 (inactive)	1.42 and 0.851	10400 and 8400	11000 and 9230	-0.328 (inactive)	-0.0914	0.225 (inactive)
CCn1cnc(NC(=O)N(C)CC2Cc3ccccc3O2)n1 (stereo unspecified)	0.971 (inactive)	1.16	9520	9810	-0.133 (inactive)	-0.0873	-0.62 (inactive)
COc1cccc(OC)c1-c1ccc(C(=O)Nc2cccnc2)o1	0.893 (inactive)	2.2	7930	8880	0.0755 (inactive)	0.502	-0.555 (inactive)
CCc1c(C)[nH]n(-c2nn[nH]n2)c1=O	0.897 (inactive)	0.608	8110	9050	-1.16 (inactive)	-0.864	0.055 (inactive)
Cc1ccc(NC(=O)c2ccc3nccnc3c2)cn1	0.855 (inactive)	1.41	8560	10000	0.00943 (inactive)	-0.47	-0.48 (inactive)
COc1cccc2c(=O)n(Cc3ccc4ncccc4c3)cnc12	0.883 (inactive)	1.22	8080	9140	-0.263 (inactive)	-0.193	-0.28 (inactive)
